Assay [1] can be described thus: cAMP Responsive Elements (CRE) small molecule antagonists, cell-based qHTS assay: qHTS cell viability counter screen (AID 2060913). Note: nearly all actives have a fitted effect of over 40% in size. An outline of the steps:
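Cytotoxicity counter screen multiplexed with the CRE-bla antagonist read: HEK293T cells in DMEM with dialyzed FBS and 25 mM HEPES were treated 3 hrs under 0.25 uM final NKH477, then viability measured by CellTiter-Glo luminescence.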
(In general: qHTS replaces the single test concentration by a dilution series.)

Assay [2] in a line: cAMP Responsive Elements (CRE) small molecule agonists, cell-based qHTS assay: qHTS cell viability counter screen (AID 2060914). Note: nearly all actives have a fitted effect of over 50% in size. Note: potency is the fitted concentration of half-maximal effect. The method in brief:
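Luminescence read-out (CellTiter-Glo, 30 min RT) of ATP-based viability in CRE-bla HEK 293T cells, run in the same wells as the β-lactamase reporter assay after 3 h compound treatment at 37 °C.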

SMILES strings stand for the structures. Results filed as inconclusive are left out. Unmarked numbers belong to inactive results. The source made the active and inactive calls. Calls come from the whole dose curve; as a rule, active = well fitted cell-killing curve with a large enough effect in the repeat runs; inconclusive = weak or mixed curves, or effect the other way; inactive = flat fitted curve, though single readings scatter.
% is set by controls: 0 for no effect and ±100 for the full control effect.

For the compound `Cn1cnc2c(F)c(Nc3ccc(Br)cc3Cl)c(C(=O)NOCCO)cc21`, the Potency entry in assay [1] and in assay [2] was “inactive” throughout.

On to `C=C1C[C@@]23CC[C@H]4[C@@](C)(CCC[C@@]4(C)C(=O)O[C@@H]4O[C@H](CO)[C@@H](O)[C@H](O)[C@H]4O)[C@@H]2CC[C@]1(O[C@@H]1O[C@H](CO)[C@@H](O)[C@H](O[C@@H]2O[C@H](CO)[C@@H](O)[C@H](O)[C@H]2O)[C@H]1O[C@@H]1O[C@H](CO)[C@@H](O)[C@H](O)[C@H]1O)C3`, for which the Potency entry in assay [1] and in assay [2] was “inactive” each time.

In the case of `CCCCCCCCCCCCCCCCCC(=O)OCC(O)CO` (stereo unspecified), the Potency result in assay [1] and in assay [2] was “inactive” in each case.

As to `CCCN(CCC)c1c([N+](=O)[O-])cc(C(F)(F)F)c(N)c1[N+](=O)[O-]`, in assay [1], the Potency result is “inactive”. In assay [2], the Potency is 60.9 µM (active).

On to `N#Cc1cc2ccccc2c2ccccc12`, for which the Potency entry in assay [1] and in assay [2] was “inactive” throughout.

On to `CN(C)CCCOC1(Cc2ccccc2)CCCCCC1`, for which the Potency entry in assay [1] and in assay [2] was “inactive” in each case.

Turning to `CC(=O)Nc1ccc2c(c1)Cc1cc(NC(C)=O)ccc1-2`, the Potency result in assay [1] and in assay [2] was “inactive” throughout.

For `CC(C)NCC(O)c1ccc2ccccc2c1` (stereo unspecified), the Potency entry in assay [1] and in assay [2] was “inactive” throughout.

Regarding `CC(=O)c1ccccc1O`, the Potency result in assay [1] and in assay [2] was “inactive” in each case.

As to `CC(C)c1ccc(C(C)C)cc1`, the Potency result in assay [1] and in assay [2] was “inactive” in each case.

For the compound `C=C(C)C(=O)OC`, the Potency entry in assay [1] and in assay [2] was “inactive” in each case.

Take `CC(=O)O[C@@H]1C(=O)O[C@@H]2[C@H]1OC(=O)[C@@H]2OC(C)=O`: the Potency result in assay [1] and in assay [2] was “inactive” in each case.

Consider `CCCc1ncc(C[n+]2ccccc2C)c(N)n1`, for which the Potency result in assay [1] and in assay [2] was “inactive” throughout.

`C1CCC(SSC2CCCCC2)CC1`: the Potency result in assay [1] and in assay [2] was “inactive” in each case.

Turning to `Cc1cscn1`, the Potency result in assay [1] and in assay [2] was “inactive” each time.

On to `CN1CCC(=C2c3ccccc3Sc3ccccc32)CC1`, for which the Potency result in assay [1] and in assay [2] was “inactive” each time.

As to `COc1ccc(OC)cc1`, the Potency entry in assay [1] and in assay [2] was “inactive” throughout.

In the case of `CCOC(=O)c1ccccc1C`, the Potency entry in assay [1] and in assay [2] was “inactive” in each case.

In the case of `Cc1ccccc1N=C(N)N=C(N)N`, the Potency entry in assay [1] and in assay [2] was “inactive” throughout.

In the case of `O=C(O)Cc1cn(-c2ccccc2)nc1-c1ccc(Cl)cc1`, the Potency result in assay [1] and in assay [2] was “inactive” in each case.

For the compound `CCCCCC/C=C\CCCCCCCC(=O)O`, the Potency entry in assay [1] and in assay [2] was “inactive” throughout.

On to `C[C@@H]1CN(c2c(F)c(N)c3c(=O)c(C(=O)O)cn(C4CC4)c3c2F)C[C@H](C)N1`, for which, in assay [1], the viability change, negative = cytotoxic was -4.19% [at 18.9 µM]. Besides, in assay [2], the activity change, negative = cytotoxicity is -0.413% [at 18.9 µM].

With `C=Cc1ccc(C)cc1`, the Potency entry in assay [1] and in assay [2] was “inactive” in each case.

`C[Si](C)(C)N[Si](C)(C)C`: the Potency result in assay [1] and in assay [2] was “inactive” throughout.

Regarding `Cc1ccc(C(C)NC(=O)[C@@H](NC(=O)OC(C)C)C(C)C)cc1` (stereo partly specified), the Potency result in assay [1] and in assay [2] was “inactive” throughout.

As to `Cc1[nH]nc2c1N=C(c1ccccc1Cl)c1cc([N+](=O)[O-])ccc1N2`, the Potency result in assay [1] and in assay [2] was “inactive” each time.

As for `Cc1ccc(N(CC2=NCCN2)c2cccc(O)c2)cc1`, the Potency entry in assay [1] and in assay [2] was “inactive” throughout.

Turning to `CCCCCCCCCCCC(=O)OCC(O)CO` (stereo unspecified), the Potency entry in assay [1] and in assay [2] was “inactive” throughout.

For `O=C(CCC1CCN(Cc2ccccc2)CC1)c1ccc2c(c1)NCCCC2`, the Potency result in assay [1] and in assay [2] was “inactive” in each case.

With `CCCCC(CC)COC(=O)CCCCCCCC(=O)OCC(CC)CCCC` (stereo unspecified), the Potency result in assay [1] and in assay [2] was “inactive” throughout.

`COC(=O)/C=C/c1ccccc1`: the Potency result in assay [1] and in assay [2] was “inactive” throughout.

As for `CCn1c(=O)c2c(nc(/C=C/c3ccc(OC)c(OC)c3)n2C)n(CC)c1=O`, the Potency entry in assay [1] and in assay [2] was “inactive” in each case.

On to `CCC(CO)CO`, for which the Potency result in assay [1] and in assay [2] was “inactive” each time.

For `CC1CN(c2cc3c(cc2F)c(=O)c(C(=O)O)cn3-c2ccc(F)cc2F)CCN1` (stereo unspecified), the viability change, negative = cytotoxic in assay [1] was 0.301% [at 8.39 µM]. In addition, the activity change, negative = cytotoxicity in assay [2] was -0.163% [at 8.39 µM].

Regarding `CN1CCc2cccc3c2[C@H]1Cc1ccc(O)c(O)c1-3`, the Potency entry in assay [1] and in assay [2] was “inactive” throughout.

Regarding `CCN(CC)C(C)=O`, the Potency entry in assay [1] and in assay [2] was “inactive” each time.

Regarding `NC(N)=S`, the Potency entry in assay [1] and in assay [2] was “inactive” each time.

Regarding `O=C1[C@@H]2[C@H]3CC[C@H](C3)[C@@H]2C(=O)N1CCCCN1CCN(c2ncccn2)CC1`, the Potency entry in assay [1] and in assay [2] was “inactive” throughout.

Turning to `COC1=C(OC)C(=O)C(CCCCCCCCCCO)=C(C)C1=O`, the Potency entry in assay [1] and in assay [2] was “inactive” in each case.

For `CC(=O)OC[C@H]1O[C@@](COC(C)=O)(O[C@H]2O[C@H](COC(C)=O)[C@@H](OC(C)=O)[C@H](OC(C)=O)[C@H]2OC(C)=O)[C@@H](OC(C)=O)[C@@H]1OC(C)=O`, the Potency entry in assay [1] and in assay [2] was “inactive” each time.

`C=C(C)[C@H]1CC=C(C)CC1`: the Potency entry in assay [1] and in assay [2] was “inactive” throughout.

As to `O=C(O)CCN(C1(C(=O)NO)CCCC1)S(=O)(=O)c1ccc(Oc2ccc(F)cc2)cc1`, the Potency result in assay [1] and in assay [2] was “inactive” each time.

For `O=S(=O)(O)c1cc(I)c(O)c2ncccc12`, the Potency entry in assay [1] and in assay [2] was “inactive” throughout.

As to `NC(=O)Cc1cccc(C(=O)c2ccccc2)c1N`, the Potency result in assay [1] and in assay [2] was “inactive” each time.

`CCCCC(CC)COC(=O)/C=C/c1ccc(OC)cc1` (stereo unspecified): the Potency result in assay [1] and in assay [2] was “inactive” each time.

As for `CCCCC(CC)COCC1CO1` (stereo unspecified), the Potency entry in assay [1] and in assay [2] was “inactive” throughout.

Take `C=COCCOCCOCCOC=C`: the Potency result in assay [1] and in assay [2] was “inactive” in each case.

With `O=C(O)Cc1csc(-c2ccc(Cl)cc2)n1`, the Potency entry in assay [1] and in assay [2] was “inactive” throughout.

For the compound `Cc1oc(-c2ccccc2)nc1CCC(=O)c1ccc(CC2SC(=O)NC2=O)cc1` (stereo unspecified), the Potency result in assay [1] and in assay [2] was “inactive” throughout.

With `C=C(C)C(=O)OCCO`, the Potency entry in assay [1] and in assay [2] was “inactive” throughout.

In the case of `COCCC(=O)OC`, the Potency result in assay [1] and in assay [2] was “inactive” each time.

With `CC(C)CC(C)CC(O)CC(C)C` (stereo unspecified), the Potency result in assay [1] and in assay [2] was “inactive” throughout.

Take `CC[C@H](C)[C@@H](C(=O)O)n1sc2ccccc2c1=O`: the Potency entry in assay [1] and in assay [2] was “inactive” in each case.

(Values after PubChem BioAssay (Tox21).)
